Source: PubChem BioAssay (EPA / NIEHS)
Results filed as inconclusive are left out. Calls of active or inactive are those of the source. Rule for the calls: active = hit-call score of the fitted dose curve at least 0.9, where 1 is the maximum; inconclusive = response in the unintended direction; inactive = score below 0.9.

Legend:
[1] = target: Estrogen receptor (Homo sapiens) (UniProt P03372); test: OT_ER_ERaERa_1440: Odyssey Thera (OT) 24-hour HEK293T Protein-Complementation Assay for Estrogen Receptor-alpha/-alpha Homodimer (AID 2283349);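 note: hits raise fluorescence above DMSO for agonists and antagonists alike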
Estrogen receptor (Homo sapiens), sequence (P03372 whole entry, looked up, the tested form may be a part): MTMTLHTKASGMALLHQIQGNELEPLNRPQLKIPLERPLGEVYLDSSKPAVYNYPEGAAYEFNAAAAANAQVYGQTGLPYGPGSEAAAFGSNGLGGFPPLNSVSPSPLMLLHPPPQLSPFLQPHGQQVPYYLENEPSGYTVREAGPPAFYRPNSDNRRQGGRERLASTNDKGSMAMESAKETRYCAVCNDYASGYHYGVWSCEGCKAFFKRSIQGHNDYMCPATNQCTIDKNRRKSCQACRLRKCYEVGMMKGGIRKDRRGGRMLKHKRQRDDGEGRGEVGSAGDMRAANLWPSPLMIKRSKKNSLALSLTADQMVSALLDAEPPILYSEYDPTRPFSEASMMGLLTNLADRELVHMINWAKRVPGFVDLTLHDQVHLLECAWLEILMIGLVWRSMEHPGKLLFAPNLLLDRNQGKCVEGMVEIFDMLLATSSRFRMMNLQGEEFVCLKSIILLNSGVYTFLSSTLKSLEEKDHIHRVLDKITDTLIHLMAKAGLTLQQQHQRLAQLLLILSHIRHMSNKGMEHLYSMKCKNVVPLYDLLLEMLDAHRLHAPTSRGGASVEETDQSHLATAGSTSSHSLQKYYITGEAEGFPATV
Procedure, shortened: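 Readout is the rise in mean fluorescence from reporter fragment complementation when ERα LBD (aa 310-547) units dimerize in HEK293T cells. Measured 24 h after dosing and analysed as increase over DMSO control.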

[2] = target: Estrogen receptor (Homo sapiens) (UniProt P03372); test: OT_ER_ERaERa_0480: Odyssey Thera (OT) 8-hour HEK293T Protein-Complementation Assay for Estrogen Receptor-alpha/-alpha Homodimer (AID 2283351);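 note: rise in fluorescence from reassembled reporter fragments on ERα LBD homodimer in nucleus or whole cell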
Procedure, shortened: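 HEK293T cells stably expressing the human ERα ligand-binding domain (aa 310-547) as a homodimer PCA were dosed with compound for 8 h. Gain of fluorescence intensity versus DMSO vehicle was read by laser scanning cytometry.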

[3] = target: T1, Estrogen receptor (Homo sapiens) + Estrogen receptor beta (Homo sapiens) (UniProt P03372+Q92731); test: OT_ER_ERaERb_0480: Odyssey Thera (OT) 8-hour HEK293T Protein-Complementation Assay for Estrogen Receptor-alpha/-beta Heterodimer (AID 2283352)
T1 sequence (P03372 whole entry, looked up, the tested form may be a part): as above
T1 sequence (Q92731 whole entry, looked up, the tested form may be a part): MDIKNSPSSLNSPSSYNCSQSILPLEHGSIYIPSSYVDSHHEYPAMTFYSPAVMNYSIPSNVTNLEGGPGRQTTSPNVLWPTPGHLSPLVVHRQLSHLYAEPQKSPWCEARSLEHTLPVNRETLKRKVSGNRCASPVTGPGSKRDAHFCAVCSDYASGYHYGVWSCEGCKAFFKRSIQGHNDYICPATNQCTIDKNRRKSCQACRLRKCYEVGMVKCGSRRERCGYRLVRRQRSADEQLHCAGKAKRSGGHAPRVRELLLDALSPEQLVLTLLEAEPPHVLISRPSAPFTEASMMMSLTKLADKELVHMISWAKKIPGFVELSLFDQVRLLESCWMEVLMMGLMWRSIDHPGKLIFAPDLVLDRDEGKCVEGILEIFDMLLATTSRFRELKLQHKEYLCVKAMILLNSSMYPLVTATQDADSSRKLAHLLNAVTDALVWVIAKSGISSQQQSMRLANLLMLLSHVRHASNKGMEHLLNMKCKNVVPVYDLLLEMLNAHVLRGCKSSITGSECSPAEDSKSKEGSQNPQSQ
Procedure, shortened: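 HEK293T cells expressing ER-alpha/ER-beta LBD fusions to complementary reporter fragments were dosed with compound for 8 hours. Heterodimer formation was read as increased nuclear (agonist) or nuclear plus cytoplasmic (antagonist) mean fluorescence intensity versus DMSO vehicle.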

[4] = target: Androgen Receptor/SRC-1 Co-activator, AR (gene 367) (UniProt P10275); test: OT_AR_ARSRC1_0960: Odyssey Thera (OT) 16-hour HEK293T Protein-Complementation Assay for Androgen Receptor/SRC-1 Co-activator (AID 2283353);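 note: actives raise the signal above DMSO so potency reflects increased AR and SRC-1 complex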
Androgen Receptor/SRC-1 Co-activator, AR (gene 367), sequence (P10275 whole entry, looked up, the tested form may be a part): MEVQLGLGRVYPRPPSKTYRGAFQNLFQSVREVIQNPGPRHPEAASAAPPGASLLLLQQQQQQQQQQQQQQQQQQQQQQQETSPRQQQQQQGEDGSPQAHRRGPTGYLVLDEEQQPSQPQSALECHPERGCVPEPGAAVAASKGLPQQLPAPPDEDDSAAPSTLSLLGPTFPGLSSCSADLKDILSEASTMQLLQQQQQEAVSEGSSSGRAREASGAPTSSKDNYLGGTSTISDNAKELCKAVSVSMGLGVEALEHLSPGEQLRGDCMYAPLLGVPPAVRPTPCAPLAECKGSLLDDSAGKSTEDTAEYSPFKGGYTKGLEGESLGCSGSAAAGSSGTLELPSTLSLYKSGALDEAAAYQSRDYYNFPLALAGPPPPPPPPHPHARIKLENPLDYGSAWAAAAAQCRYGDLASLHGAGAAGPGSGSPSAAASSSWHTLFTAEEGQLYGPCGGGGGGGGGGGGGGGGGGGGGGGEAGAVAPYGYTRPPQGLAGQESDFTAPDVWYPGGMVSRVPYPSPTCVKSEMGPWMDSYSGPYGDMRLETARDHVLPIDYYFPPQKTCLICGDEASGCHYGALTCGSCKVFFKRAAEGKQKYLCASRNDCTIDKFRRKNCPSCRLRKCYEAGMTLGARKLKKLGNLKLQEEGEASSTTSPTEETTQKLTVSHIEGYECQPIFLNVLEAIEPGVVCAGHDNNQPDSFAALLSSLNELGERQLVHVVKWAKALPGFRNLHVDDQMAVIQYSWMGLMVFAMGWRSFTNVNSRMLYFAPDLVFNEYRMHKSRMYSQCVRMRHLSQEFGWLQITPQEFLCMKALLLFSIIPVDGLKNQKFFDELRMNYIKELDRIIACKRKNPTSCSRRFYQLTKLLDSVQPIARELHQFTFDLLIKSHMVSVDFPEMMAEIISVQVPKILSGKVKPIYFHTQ
Procedure, shortened: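 HEK293T cells stably expressing AR and SRC-1 fused to split Venus YFP fragments via (Gly4Ser)2 linkers were dosed for 16 h. Nuclear/cytoplasmic fluorescence ratio at 488 nm, ≥400 cells per image, fitted for gain of signal versus DMSO.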

[5] = target: T1, Estrogen receptor (Homo sapiens) + Estrogen receptor beta (Homo sapiens); test: OT_ER_ERaERb_1440: Odyssey Thera (OT) 24-hour HEK293T Protein-Complementation Assay for Estrogen Receptor-alpha/-beta Homodimer (AID 2283356);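 note: heteromer of ER alpha and ER beta binding domains; hits raise reporter fluorescence and both agonists and antagonists give an increase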
Procedure, shortened: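 HEK293T cells stably expressing a PCA pair of ERα LBD (aa 310-547) and ERβ LBD (aa 263-489) were dosed for 24 h. Fluorescence intensity increase versus DMSO vehicle was fitted as gain-of-signal.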

[6] = target: Estrogen receptor beta (Homo sapiens) (UniProt Q92731); test: OT_ER_ERbERb_0480: Odyssey Thera (OT) 8-hour HEK293T Protein-Complementation Assay for Estrogen Receptor-beta/-beta Homodimer (AID 2283357);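 note: active means signal gain over DMSO baseline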
Estrogen receptor beta (Homo sapiens), sequence (Q92731 whole entry, looked up, the tested form may be a part): as the sequence (Q92731 whole entry, looked up, the tested form may be a part) above
Procedure, shortened: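 Readout: increase in mean fluorescence intensity (nucleus for agonists; nucleus plus cytoplasm for antagonists) relative to DMSO, from a reporter-fragment complementation of human ER-beta LBD homodimer in HEK293T cells dosed 8 hours.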

[7] = target: human Peroxisome Proliferator-activated Receptor alpha (PPARa), PPARA (gene 5465) (UniProt Q07869); test: NVS_NR_hPPARa: NovaScreen (NVS) Nuclear Receptor Binding Assay for human Peroxisome Proliferator-activated Receptor alpha (PPARa) (AID 2283359);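 note: activity means loss of TR-FRET signal versus DMSO baseline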
human Peroxisome Proliferator-activated Receptor alpha (PPARa), PPARA (gene 5465), sequence (Q07869 whole entry, looked up): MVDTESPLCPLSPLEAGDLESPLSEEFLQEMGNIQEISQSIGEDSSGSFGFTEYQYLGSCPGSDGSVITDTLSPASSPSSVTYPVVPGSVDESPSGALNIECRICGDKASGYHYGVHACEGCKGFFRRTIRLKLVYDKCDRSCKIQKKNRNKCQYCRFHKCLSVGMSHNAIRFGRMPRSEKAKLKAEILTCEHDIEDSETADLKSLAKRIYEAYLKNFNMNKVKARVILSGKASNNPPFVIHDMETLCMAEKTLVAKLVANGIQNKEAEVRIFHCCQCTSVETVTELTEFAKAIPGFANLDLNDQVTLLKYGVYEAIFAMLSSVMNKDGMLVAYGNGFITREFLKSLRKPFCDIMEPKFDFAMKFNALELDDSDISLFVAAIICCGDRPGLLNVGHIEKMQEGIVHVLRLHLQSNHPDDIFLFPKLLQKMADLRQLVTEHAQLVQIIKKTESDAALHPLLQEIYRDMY
Procedure, shortened: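 Cell-free binding assay with extracted human protein, read by TR-FRET 1 h after chemical dosing. Loss of signal relative to DMSO baseline indicates binding. Primary screen used duplicate single concentration (25 uM); actives followed up in concentration series.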

[8] = target: Estrogen receptor (Homo sapiens) (UniProt P03372); test: NVS_NR_hER: NovaScreen (NVS) Nuclear Receptor Binding Assay for human Estrogen Receptor (ER) (AID 2283348)
Procedure, shortened: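 Cell-free radioligand binding with protein extracted from MCF7 cells; scintillation counting 18 hours after dosing. Loss of signal versus DMSO baseline read as displacement; primary single-concentration screen at 25 uM in duplicate, actives retested in concentration series.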

[9] = target: Androgen Receptor/SRC-1 Co-activator, AR (gene 367) (UniProt P10275); test: OT_AR_ARSRC1_0480: Odyssey Thera (OT) 8-hour HEK293T Protein-Complementation Assay for Androgen Receptor/SRC-1 Co-activator (AID 2283354);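 note: hits raise the complementation signal above DMSO so AC50 marks enhancers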
Procedure, shortened: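 HEK293T cells stably expressing AR and SRC-1 fused to split Venus YFP fragments via (Gly4Ser)2 linkers were read 8 h after compound dosing. Complementation was imaged at 488 and 635nm, and nuclear/cytoplasmic fluorescence ratio (488nm) was taken over ≥400 cells; gain-of-signal versus DMSO.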

[10] = target: Bile acid receptor (Homo sapiens) (UniProt Q96RI1); test: NVS_NR_hFXR_Antagonist: NovaScreen (NVS) Nuclear Receptor Binding Assay for human Farnesoid X Receptor Antagonism (FXR) (AID 2283350)
Bile acid receptor (Homo sapiens), sequence (Q96RI1 whole entry, looked up): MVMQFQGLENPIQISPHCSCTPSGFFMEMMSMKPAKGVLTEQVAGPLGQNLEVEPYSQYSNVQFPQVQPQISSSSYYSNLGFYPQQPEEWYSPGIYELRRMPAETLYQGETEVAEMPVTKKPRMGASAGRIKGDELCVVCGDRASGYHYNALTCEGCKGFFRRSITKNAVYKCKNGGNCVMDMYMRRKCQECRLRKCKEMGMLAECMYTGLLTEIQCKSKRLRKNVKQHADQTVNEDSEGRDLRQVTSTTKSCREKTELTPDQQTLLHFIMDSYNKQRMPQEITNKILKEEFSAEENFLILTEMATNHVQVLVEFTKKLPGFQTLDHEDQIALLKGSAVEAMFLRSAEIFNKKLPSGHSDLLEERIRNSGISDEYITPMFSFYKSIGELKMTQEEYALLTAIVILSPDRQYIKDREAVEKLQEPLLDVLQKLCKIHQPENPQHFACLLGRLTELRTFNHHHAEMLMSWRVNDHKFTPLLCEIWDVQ
Procedure, shortened: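 Cell-free TR-FRET ligand-binding read-out on human FXR (NR1H4) in antagonist mode, measured 1 h after dosing. Primary screen in duplicate at 25 uM, actives retested in concentration series; signal loss scored versus DMSO.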

[11] = target: Retinoic acid receptor alpha (Homo sapiens) (UniProt P10276); test: NVS_NR_hRAR_Antagonist: NovaScreen (NVS) Nuclear Receptor Binding Assay for human Retinoic Acid Alpha Receptor Antagonism (RAR) (AID 2283358)
Retinoic acid receptor alpha (Homo sapiens), sequence (P10276 whole entry, looked up): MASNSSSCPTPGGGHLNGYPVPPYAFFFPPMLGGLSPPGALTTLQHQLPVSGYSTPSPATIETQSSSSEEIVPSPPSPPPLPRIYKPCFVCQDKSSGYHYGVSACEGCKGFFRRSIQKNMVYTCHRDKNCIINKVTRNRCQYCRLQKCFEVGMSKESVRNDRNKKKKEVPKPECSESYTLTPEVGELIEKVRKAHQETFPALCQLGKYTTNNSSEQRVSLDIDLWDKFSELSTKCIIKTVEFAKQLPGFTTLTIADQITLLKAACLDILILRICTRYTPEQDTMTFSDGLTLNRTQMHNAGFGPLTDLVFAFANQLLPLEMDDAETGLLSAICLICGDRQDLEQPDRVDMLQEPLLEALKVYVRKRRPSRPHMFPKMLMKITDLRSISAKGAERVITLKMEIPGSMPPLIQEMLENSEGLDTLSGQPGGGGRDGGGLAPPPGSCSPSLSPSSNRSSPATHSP
Procedure, shortened: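 Cell-free TR-FRET binding assay on extracted receptor protein, run in antagonist mode; signal read 2 hours after chemical dosing. Loss of signal was fitted relative to DMSO baseline. Screened at 25 uM in duplicate, actives followed up in concentration series.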

[12] = target: PGR (gene 5241) (UniProt P06401); test: NVS_NR_hPR: NovaScreen (NVS) Nuclear Receptor Binding Assay for human Progestron Receptor (PR) (AID 2283360);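 note: active means loss of bound radioligand signal versus DMSO baseline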
PGR (gene 5241), sequence (P06401 whole entry, looked up): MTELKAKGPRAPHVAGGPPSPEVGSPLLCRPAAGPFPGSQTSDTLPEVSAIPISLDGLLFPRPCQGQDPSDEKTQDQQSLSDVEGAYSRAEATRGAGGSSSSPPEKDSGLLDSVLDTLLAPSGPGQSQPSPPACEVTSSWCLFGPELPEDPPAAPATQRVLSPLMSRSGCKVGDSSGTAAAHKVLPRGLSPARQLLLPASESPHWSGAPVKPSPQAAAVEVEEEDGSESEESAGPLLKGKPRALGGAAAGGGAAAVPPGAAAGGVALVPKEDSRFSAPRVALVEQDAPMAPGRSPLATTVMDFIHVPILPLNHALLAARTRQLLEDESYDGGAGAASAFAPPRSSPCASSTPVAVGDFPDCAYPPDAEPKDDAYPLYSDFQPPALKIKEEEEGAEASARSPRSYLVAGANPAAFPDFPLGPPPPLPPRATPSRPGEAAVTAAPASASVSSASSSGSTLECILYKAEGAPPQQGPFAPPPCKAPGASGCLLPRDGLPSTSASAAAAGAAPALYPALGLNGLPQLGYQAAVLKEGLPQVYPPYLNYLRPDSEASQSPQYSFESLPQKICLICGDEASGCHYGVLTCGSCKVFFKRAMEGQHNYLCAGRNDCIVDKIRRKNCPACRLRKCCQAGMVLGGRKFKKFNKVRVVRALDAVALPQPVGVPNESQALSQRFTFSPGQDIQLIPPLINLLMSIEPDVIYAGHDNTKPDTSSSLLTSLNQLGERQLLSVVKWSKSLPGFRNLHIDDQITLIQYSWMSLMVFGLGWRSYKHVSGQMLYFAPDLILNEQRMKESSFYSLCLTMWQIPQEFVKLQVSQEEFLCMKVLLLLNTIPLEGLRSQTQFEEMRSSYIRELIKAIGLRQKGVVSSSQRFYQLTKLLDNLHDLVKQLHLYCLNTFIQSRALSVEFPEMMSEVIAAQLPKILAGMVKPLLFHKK
Procedure, shortened: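 Radioligand competition binding on receptor extracted from T47D cells, read by scintillation counting 18 h after dosing. Loss of signal versus DMSO; primary screen in duplicate at 25 uM, actives followed in concentration series.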

Measured: AC50

Cc1ccc(N)cc1O
inactive: [1] | [2] | [3] | [4] | [5] | [6] | [7]

Cn1c(=O)cc(Oc2ccc(F)cc2F)c2cnc(NCC(C)(C)O)nc21
inactive: [8] | [3] | [6]
active: [1] 50 µM | [2] 24.4 µM | [5] 50 µM

CC1(C)C(=O)N(Br)C(=O)N1Br
inactive: [4] | [9] | [6]

Cn1cnc([N+](=O)[O-])c1Sc1ncnc2nc[nH]c12
inactive: [8] | [1] | [2] | [3] | [5] | [6] | [7]

O=C(NS(=O)(=O)/C=C/c1ccccc1)c1ccc(F)cc1Cl
inactive: [1] | [2] | [3] | [5]

CC(C)c1cccc(C(C)C)c1N1C(=O)c2ccc(O)cc2C1=O
active: [10] 41.1 µM

CC(C)=CCCC(C)CCO (stereo unspecified)
not listed: [3] | [10] | [11] | [12]
inactive: all other assays above

Cc1ccc(O)cc1
inactive: [4] | [9] | [6]

O=C(O)c1cccc(Oc2ccccc2)c1
inactive: [1] | [2] | [11] | [7]

COC(=O)c1c(Cl)c(Cl)c(C(=O)OC)c(Cl)c1Cl
inactive: [1] | [10] | [2] | [3]
active: [5] 50 µM | [6] 50 µM

CCC(C)(C)C(=O)O[C@H]1C[C@@H](C)C=C2C=C[C@H](C)[C@H](CC[C@@H]3C[C@@H](O)CC(=O)O3)[C@H]21
inactive: [8] | [1] | [2] | [3] | [5] | [6]

COC(=O)CC(=O)OC
inactive: [1] | [2] | [3] | [5] | [12]

CCCCC(CC)COC(=O)CCCCCCCCC(=O)OCC(CC)CCCC (stereo unspecified)
active: [1] 12.1 µM | [2] 0.949 µM

C1N2CN3CN1CN(C2)C3
inactive: [4]

CCCCC(CC)COC(=O)c1ccc(C(=O)OCC(CC)CCCC)cc1 (stereo unspecified)
inactive: [4] | [9]

O=C1OC(=O)C2C3C=CC(C3)C12 (stereo unspecified)
inactive: [11]
